# Screening results from PubChem BioAssay.
# Compounds with a hit are over-represented: about 10% of the library has one in this group of screens.
# RORgamma inh: inhibitors of mouse ROR gamma transcriptional activity; P51450; Drosophila S2 Gal4-RORgamma UAS-luciferase reporter, 20 h; Potency, µM (highest dose often 53.6 µM), usual class: inhibitors; hit rate 5.4% among 310,000; note: nearly all actives have a fitted effect of over 60% in size
# Target sequence (P51450 whole entry, looked up, the tested form may be a part): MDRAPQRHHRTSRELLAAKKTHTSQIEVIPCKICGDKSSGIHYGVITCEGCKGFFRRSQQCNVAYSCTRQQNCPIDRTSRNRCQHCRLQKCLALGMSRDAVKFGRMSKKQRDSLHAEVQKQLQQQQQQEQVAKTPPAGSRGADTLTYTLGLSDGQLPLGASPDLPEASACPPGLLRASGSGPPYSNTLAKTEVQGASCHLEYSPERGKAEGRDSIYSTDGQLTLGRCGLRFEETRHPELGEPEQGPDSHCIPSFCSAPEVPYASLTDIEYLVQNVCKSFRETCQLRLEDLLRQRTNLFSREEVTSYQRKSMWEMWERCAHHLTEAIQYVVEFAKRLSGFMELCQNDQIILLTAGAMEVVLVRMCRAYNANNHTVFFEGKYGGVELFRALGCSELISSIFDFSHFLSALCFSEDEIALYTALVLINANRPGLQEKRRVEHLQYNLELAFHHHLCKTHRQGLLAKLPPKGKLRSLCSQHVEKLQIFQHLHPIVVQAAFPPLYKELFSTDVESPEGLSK
#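 ROR gamma transcriptional activity was tracked as Gal4-UAS luciferase output in stably transfected Drosophila Schneider cells, with compound added 1 hr before 700 uM copper sulfate induction and a 20 hr ambient-temperature incubation.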
# MCF10A rereplic: DNA re-replication induction in MCF 10a cells; MCF 10A DNA re-replication, Hoechst nuclear intensity, 48 h; Potency, µM (series often up to 46.1 µM), usual class: activators; hit rate 2.9% among 350,000; note: nearly all actives have a fitted effect of over 50% in size
# ELG1 repair inh: blocks ELG1-dependent DNA repair in HEK293T cells | HEK293T ELG1-luciferase reporter, luminescence, 16 h; DNA damage induced by 5-fluorouridine | Potency, µM (top dose mostly 46.1 µM), hits mostly inhibitors | hit rate 2.3% among 330,000; note: nearly all actives have a fitted effect of over 55% in size
#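 Reporter activity after DNA damage by 5-fluorouridine is monitored. Compound-treated cells incubate 16 hr at 37 °C, then ONE-Glo is added for 30 min before luminescence reading.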
# VP16 counter: Gal4-VP16 reporter inhibition counter-screen; Drosophila S2 Gal4-VP16 UAS-luciferase, luminescence, 20 h; Potency, µM (top dose mostly 53.6 µM), usual class: inhibitors; hit rate 3.5% among 310,000;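 note: Gal4-VP16 expression switched on by copper sulfate through the metallothionein promoter; nearly all actives have a fitted effect of over 50% in size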
# SW480 rereplic: DNA re-replication induction in SW480 cells | hit rate 1.8% among 340,000 | AID 624297 | SW480 DNA re-replication, Hoechst DNA content imaging, 48 h | Potency, µM (top dose mostly 46.1 µM), usual class: activators; note: nearly all actives have a fitted effect of over 55% in size
#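 Cells (250 per well) received 23 nL compound or DMSO by pin tool and were kept 48 hr at 37 C, 5% CO2. Nuclei were then stained with Hoechst for 40 min and scanned for DNA content.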
# A number is an active result; - = inactive; ? = inconclusive; . = not tested or not shown; [ ] = remark or other dose. Calls come from the whole dose curve; as a rule, active = well fitted curve in the direction sought with a large enough effect; inconclusive = small, poorly fitted or top-dose-only effect, or another doubt; inactive = no such curve, though single readings can be large; an effect the other way counts as inactive or inconclusive.
SMILES,RORgamma inh,MCF10A rereplic,ELG1 repair inh,VP16 counter,SW480 rereplic
CC(C)[C@H](NS(=O)(=O)c1cccc(Cl)c1)C(=O)OCC(=O)NC(=O)CN1CCCC1=O,.,-,-,.,-
COCCOC(=O)c1[nH]c2c(c1C)C(=O)CC(c1cc(OC)ccc1OC)C2 (stereo not given),-,?,-,-,13µM
CC1CCN(C(=O)CCc2ccc(S(=O)(=O)NC(C)C)cc2)CC1,-,-,-,-,-
O=C(N/N=C/c1ccc(-c2cccc(C(F)(F)F)c2)o1)c1cccc(F)c1,2µM,?,-,1.3µM,?
C[C@H]1C[C@]2(O[C@@H]2C)C(=O)O[C@@H]2CCN(C)C/C=C(/COC(=O)[C@]1(C)O)C2=O,-,.,.,-,.
COc1cccc(C(=O)Nc2nnc(-c3cccs3)o2)c1,0.63µM,-,?,0.79µM,-
FC(F)(F)c1ccc(/C=N/n2c(C3CCCCC3)n[nH]c2=S)cc1,-,23.1µM,-,10µM,-
Cc1cc2oc(=O)cc(CN(C)Cc3cccc(F)c3)c2cc1C,-,-,-,-,?
Cc1ccc(C)c(OCc2cc(C(=O)N3CCc4sccc4C3)no2)c1,2µM,-,-,?,-
CCOC(=O)N1CCN(C(=O)COc2cccc3c2CCN(Cc2cccc(C)c2)C3=O)CC1,?,-,20.6µM,-,-
Cn1cc([N+](=O)[O-])c(C(=O)Nc2cc(Oc3cccnc3)cc([N+](=O)[O-])c2)n1,?,9.2µM,3.2µM,-,10µM
CCN1CCN(c2cc(C)c3cc(NC(=S)N4CCN(c5ccccc5F)CC4)ccc3n2)CC1,13µM,-,?,?,-
CC(/C=N/n1c(COc2ccccc2)n[nH]c1=S)=C\c1ccccc1,2.5µM,?,-,?,-
COc1ccccc1C(=O)N/C(=C\c1ccc2c(c1)OCO2)C(=O)NCCc1nc2ccccc2[nH]1,-,-,?,-,-
O=C(CN1CCN(C(c2ccccc2)c2ccccc2)CC1)NC(=O)NCc1ccco1,-,-,-,-,?
CCOC(=O)C1(Cc2ccc(Cl)cc2)CCN(C(=O)c2cc(C)nc(C)n2)CC1,-,-,-,-,-
CC1(c2ccc(OC(F)F)cc2)NC(=O)N(/N=C/c2c(O)ccc3ccccc23)C1=O (stereo not given),?,?,-,14.1µM,-
c1ccc(CN2CCN(c3nc(-c4ccccc4)nc(-n4ccnc4)n3)CC2)cc1,14µM,?,-,?,21µM
CC(=O)Nc1nc(-c2ccccc2)c(-c2ccccc2)o1,12.6µM,-,-,?,-
CC(=O)NC(CC(=O)Nc1nc(-c2ccc(N(C)S(C)(=O)=O)cc2)cs1)c1ccccc1 (stereo not given),-,?,?,11µM,-
Oc1cc2c(cc1O)[C@H]1c3ccc(O)c(O)c3OC[C@@]1(O)C2,?,-,-,-,-
CC(C)OC(=O)c1c(NC(=O)c2cccs2)sc2c1CCCC2,-,16µM,-,-,-
CCOc1ccc(NC(=O)CN(C)C(=O)c2ccccc2OCCOc2ccccc2)cc1OCC,.,-,12µM,.,-
Cc1cccc(NC(=O)CNC(=O)COc2ccc(C(=O)c3ccc(F)cc3)cc2)c1C,-,14.6µM,?,-,?
Cc1ccc(NC(=S)/N=C(\N)Nc2nc(C)c3cc(C)ccc3n2)c(C)c1,7.94µM,?,?,7.08µM,-
SMILES,RORgamma inh,MCF10A rereplic,ELG1 repair inh,VP16 counter,SW480 rereplic
Cc1ccc(C(=O)CC(SCC(=O)O)c2ccc([N+](=O)[O-])cc2)cc1 (stereo not given),-,18.4µM,-,-,?
COc1ccccc1-c1nnc(Nc2nc3c(OC)cccc3s2)o1,1.6µM,?,?,?,2.3µM
CCOc1ccc(/C=N/NC(=O)CC(=O)NCc2ccccc2)cc1,-,-,-,-,-
COc1ccc(C(=O)NC(=S)NNC(=O)COc2ccccc2)cc1,7.1µM,?,-,?,-
Cc1cc(C)cc(NC(=S)N(C)C)c1,10µM,-,-,-,-
CCOC(=O)N1CC=C2C(C#N)=C(N)C(C#N)(C#N)[C@H](c3ccc(OC(C)C)c(OCC)c3)[C@H]2C1,?,?,13µM,-,?
COc1ccc(-c2csc3ncnc(N4CCN(c5cccc(OC)c5)CC4)c23)cc1,-,-,6.5µM,-,-
CC(OC(=O)C1=Cc2ccccc2OC1)C(=O)NCC1CCCO1 (stereo not given),.,21µM,.,.,-
C(=N\Nc1nc2ccccc2[nH]1)/c1cccs1,3.2µM,-,?,4.5µM,-
CCOc1ccccc1NC(=O)CCC(=O)Nc1nnc(C2CCCCC2)s1,-,-,-,-,-
O=C(Nc1ccc(NC(=O)C2CC2)cc1)c1ccco1,-,-,?,-,-
Cn1c2ccccc2c2nnc(NN)nc21,-,-,-,-,-
CCc1ccccc1NC(=S)N(CCN1CCCCC1)Cc1ccco1,11µM,-,-,-,-
COc1ccccc1-c1sc2ccccc2c1-c1ccc(O)cc1,.,?,-,.,16µM
O=C(Nc1cc(-c2ccccc2)sc1C(=O)O)c1cccc(F)c1,?,-,-,-,-
CCOC(=O)N1CCC(NC(=O)c2cc(S(=O)(=O)N3CCOCC3)ccc2F)CC1,-,-,-,-,-
CC(C)Cc1nnc(NC(=O)CCC(=O)N2CCN(c3ccccc3)CC2)s1,-,-,-,-,-
CC(=NNC(=O)c1cc(C)oc1C)c1ccc(Br)s1,.,-,?,.,-
COC(=O)C1CN(C(=O)c2cccc(OC(F)F)c2)c2ccccc2O1 (stereo not given),-,?,-,-,-
CCOc1ccccc1NS(=O)(=O)c1ccc2c(c1)n(C)c(=O)c(=O)n2C,-,-,-,-,-
Cc1ccc(NC(=O)C(C)c2cccc(C(=O)c3ccccc3)c2)cc1O (stereo not given),-,?,-,?,-
CCn1c2ccccc2c2cc(/C=N/NC(=O)c3ccccc3)ccc21,8.9µM,-,?,?,?
CC(=O)c1ccc(N/N=C(/C(N)=O)C2=NC(C)(C)Cc3ccccc32)cc1,?,?,21µM,?,?
O=C(N/N=C/c1ccccc1OCc1ccccc1)c1cccnc1,-,-,-,-,?
O=C(Cn1c(=O)oc2ccccc21)Nc1n[nH]c(=S)s1,-,-,-,-,-
CCOC(=O)c1c(NC(=O)CSc2nnc(C)o2)sc(C)c1C,-,-,?,-,-
Cn1c(/C=C/c2ccc([N+](=O)[O-])o2)nc2ccccc2c1=O,6.3µM,5.2µM,?,6.3µM,1.8µM
CCN(C(=S)NC(=O)c1ccccc1Br)C1CCCCC1,1µM,-,-,2.8µM,0.52µM
